Measured values as given in PubChem BioAssay AID1777 (Sanford-Burnham Center for Chemical Genomics, 2009).
Out of some 280,000 compounds screened, about 50 (0.02%) were called active. This is one part of a sample in which actives are shown more often than they occur. Cut-off read from the data, not from the text of the source: active = activation above about 50% (passing the limit was not always enough); inactive = the rest. Measured potencies and affinities stand elsewhere.

biological target: Kappa-type opioid receptor (Homo sapiens) (UniProt P41145); assay: KOR agonists, beta-arrestin recruitment, primary screen, cell-based, luminescence, uHTS (AID 1777); settings: at 10 µM, hits give high values
Sequence (P41145 whole entry, looked up): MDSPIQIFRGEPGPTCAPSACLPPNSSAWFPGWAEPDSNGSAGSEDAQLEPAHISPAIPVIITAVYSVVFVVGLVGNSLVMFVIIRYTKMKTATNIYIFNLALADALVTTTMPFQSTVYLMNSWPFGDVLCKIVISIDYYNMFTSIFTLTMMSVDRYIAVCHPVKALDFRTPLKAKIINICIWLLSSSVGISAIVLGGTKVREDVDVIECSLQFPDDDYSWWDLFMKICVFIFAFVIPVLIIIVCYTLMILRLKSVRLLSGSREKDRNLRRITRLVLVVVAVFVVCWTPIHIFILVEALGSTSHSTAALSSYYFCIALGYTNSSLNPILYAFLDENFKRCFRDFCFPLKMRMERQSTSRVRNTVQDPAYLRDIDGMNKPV

`Cc1ccc(N2CC(C(=O)N3CCCCCC3)CC2=O)cc1` (configuration not stated) was tested. Which activation did it give?
Its activation is 1.5% (inactive).

With `NC(=O)CSc1nnc(-c2ccccn2)n1Cc1ccco1` as the compound, how does the activation read?
The activation was 2.2% (inactive).

Which activation does the source give for `COC(=O)C1=CN(CC2CCCO2)C=C(C(=O)OC)C1c1ccsc1` (configuration not stated) here?
The activation was -4.3% (inactive).

How did the activation turn out when `Cn1c(=O)c2c(nc(Oc3ccc4c(c3)OCO4)n2Cc2ccc(Br)cc2)n(C)c1=O` was run?
The activation was 9.8% (inactive).

With `CC(C)(C)c1cc(C(=O)NC2CC2)n(Cc2ccc(F)cc2)n1` as the compound, how does the activation read?
Its activation is -4.7% (inactive).

Which activation does the source give for `Cc1c(NC(=O)c2cccc(S(=O)(=O)N3CCOCC3)c2)c(=O)n(-c2ccccc2)n1C` here?
The activation was -7.9% (inactive).

`Cc1cccc(C(=O)Nc2cccc(C(=O)N/N=C/c3ccc4c(c3)OCO4)c2)c1` was tested. Which activation did it give?
Its activation is -5.3% (inactive).

`CC(=O)N(Cc1ccco1)C1(C(=O)NC2CCCCC2)CCCCC1` was tested. Which activation did it give?
The activation was 2.1% (inactive).

Which activation does the source give for `COc1ccc(-n2c(C)cc(C(=O)COc3ccc(-n4cnnn4)cc3)c2C)cc1` here?
The activation was 3.1% (inactive).

For `COc1ccccc1NC(=O)CSc1nnc(-c2ccccn2)n1Cc1ccco1`, which activation is on record?
The activation was 17.1% (inactive).

With `COc1ccc(OC)c(NC(=O)c2ccc(CSc3ncccn3)cc2)c1` as the compound, how does the activation read?
The activation was -7.7% (inactive).

`CC(N=C(NC#N)Nc1ccncc1)C(C)(C)C` (configuration not stated) was tested. Which activation did it give?
The activation was -0.9% (inactive).

With `CC(=O)c1sc(N/N=C\c2ccc(Br)cc2)nc1C` as the compound, how does the activation read?
The activation was 3.5% (inactive).

`CCN1CCc2c(sc(NC(=O)c3cc4ccccc4cc3OC)c2C(N)=O)C1` was tested. Which activation did it give?
The activation was 0.1% (inactive).

How did the activation turn out when `O=C(c1cnccn1)N(Cc1cccs1)C1(C(=O)NC2CCCCC2)CCCCC1` was run?
Its activation is 64.7% (active).

Which activation does the source give for `COc1ccc([N+](=O)[O-])cc1NC(=O)COC(=O)c1ccccc1C(=O)c1ccccc1` here?
The activation was -5.5% (inactive).

How did the activation turn out when `CCCC(=O)NC(c1ccc(Cl)cc1Cl)c1ccc2cccnc2c1O` (configuration not stated) was run?
The activation was -5.3% (inactive).

With `Cc1cccc2cc(CN(Cc3cccs3)C3(c4nnnn4C4CCCC4)CCCC3)c(=O)[nH]c12` as the compound, how does the activation read?
The activation was 9.6% (inactive).

How did the activation turn out when `CCC1(c2ccc(F)cc2)NC(=O)N(CC(=O)Nc2ccccc2Cl)C1=O` (configuration not stated) was run?
Its activation is -0.1% (inactive).

`C(=C\c1ccccc1)/CSc1nnc(-c2cnccn2)n1Cc1ccco1` was tested. Which activation did it give?
The activation was 16.2% (inactive).

`O=c1[nH]cc(S(=O)(=O)NCc2ccccc2)c(=O)[nH]1` was tested. Which activation did it give?
Its activation is -1.3% (inactive).

For `COc1ccc(C[C@H]2CN3C(=NC[C@H]3C)N2CCNC(=O)c2ccc(C)c(Br)c2)cc1`, which activation is on record?
The activation was 12.5% (inactive).

With `CC1(C)Cc2c(cnn2-c2cccc(F)c2)C(NC(=O)c2csnn2)C1` (configuration not stated) as the compound, how does the activation read?
The activation was 5.1% (inactive).

Which activation does the source give for `C(=C\c1ccccc1)/CNCC1CCCO1` (configuration not stated) here?
Its activation is 2% (inactive).

`CCn1c(=O)c(-c2ccccc2)c(O)c2ccccc21` was tested. Which activation did it give?
Its activation is 1.3% (inactive).

With `CCNS(=O)(=O)c1ccc(CCC(=O)Nc2ccccc2C(=O)OC)cc1` as the compound, how does the activation read?
Its activation is -1.4% (inactive).

Which activation does the source give for `CC[C@@H](C(=O)[C@@H](C)[C@@H](O)[C@H](C)CCc1ccc(C)c(O)c1C(=O)O)[C@H]1O[C@](CC)([C@H]2CC[C@](O)(CC)[C@H](C)O2)C[C@@H]1C` here?
The activation was 83.4% (active).
